# Laboratory results: the supplement of paper PMC3334620
# Whole data set: some 33,000 sequences, median “E-score (-0.5 to 0.5)” near -0.054, cut for the highest 2% near 0.35. Only a selection was taken, and the highest values are over-represented in it overall.
# Biological target: T1, Stb5 (UniProt P38699)
# T1 sequence: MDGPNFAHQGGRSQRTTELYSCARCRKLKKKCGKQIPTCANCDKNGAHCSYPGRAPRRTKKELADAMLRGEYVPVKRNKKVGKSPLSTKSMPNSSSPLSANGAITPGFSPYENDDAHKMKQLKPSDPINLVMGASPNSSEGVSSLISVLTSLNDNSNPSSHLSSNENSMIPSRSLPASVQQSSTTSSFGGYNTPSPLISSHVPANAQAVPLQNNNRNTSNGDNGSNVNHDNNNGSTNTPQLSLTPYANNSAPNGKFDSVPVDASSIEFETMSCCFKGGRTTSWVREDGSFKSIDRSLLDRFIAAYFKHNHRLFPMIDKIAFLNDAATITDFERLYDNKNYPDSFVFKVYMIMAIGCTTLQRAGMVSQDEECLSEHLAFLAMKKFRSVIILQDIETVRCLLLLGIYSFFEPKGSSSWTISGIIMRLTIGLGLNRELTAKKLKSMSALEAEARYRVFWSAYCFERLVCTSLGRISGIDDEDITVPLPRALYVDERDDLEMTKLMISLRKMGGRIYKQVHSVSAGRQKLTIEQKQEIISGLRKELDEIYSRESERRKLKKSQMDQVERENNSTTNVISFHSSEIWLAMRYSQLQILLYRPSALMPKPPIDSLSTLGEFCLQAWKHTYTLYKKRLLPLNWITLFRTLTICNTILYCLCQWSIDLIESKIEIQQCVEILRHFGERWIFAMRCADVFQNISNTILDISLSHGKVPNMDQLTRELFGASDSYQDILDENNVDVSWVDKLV
# Assay: PBM E-score (8-mer binding enrichment) (E-score (-0.5 to 0.5)); higher = stronger / more preferred TF binding
# Conditions: protein concentration: 200 nM; construct: GST-full length
# Method: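 Universal 'all 10-mer' protein binding microarrays (Agilent AMADID 015681) probed with GST-tagged S. cerevisiae TFs (full-length or DBD) made by in vitro transcription/translation (PURExpress), about 100-200 nM. Bound TF was detected with fluorescent anti-GST. Each ungapped 8-mer (which stands for itself and its reverse complement) is scored by the PBM enrichment score (E-score), a modified Wilcoxon-Mann-Whitney statistic from -0.5 to +0.5, computed with the Universal PBM Analysis Suite. Scale: above 0.35 generally sequence-specific binding.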
row,Sequence,PBM E-score
1,AGTGCTAA,-0.043
2,CCGACCGA,0.314
3,CCCGCTGC,0.209
4,CGTACCGA,0.205
5,AGGTGTCA,0.12
6,AGGCCCCA,-0.255
7,AGACCGAT,0.272
8,CGGCAGTA,0.4
9,AGCGGCCG,0.252
10,ATCGGTTG,0.0401
11,GGGACTGA,-0.172
12,ACCCCAAA,-0.179
13,ATCGGCAT,0.363
14,CGTGTTTA,0.112
15,ATCTCCAG,0.0194
16,CCTCCAAC,-0.199
17,AGCCCGCC,0.359
18,ATTCTTGG,-0.0109
19,CAGCGGAC,0.332
20,AGTATTAA,-0.0112
21,CAGGCCGA,0.153
22,CAGTTGCC,-0.0751

row,Sequence,PBM E-score
1,CCAACCTC,-0.111
2,ACCGCGGG,0.317
3,CTATATCC,0.187
4,GACGCCGC,0.406
5,CGGACATA,0.474
6,GACGGACA,0.372
7,CAGCGGGG,0.358
8,CAGACCGG,0.272
9,ACTGGCCG,-0.0443
10,AGGCGACG,-0.112
11,CCCTGGAG,-0.234
12,CAGTCCGC,0.252
13,AGACACCA,-0.13
14,CTAGCGTC,0.0861
15,GGTATTAA,0.404
16,CCCGACAG,0.305
17,CCCAGTAG,-0.128
18,AGTCGTAG,-0.232
19,GCCGCCAA,0.24
20,ATATCACA,-0.0666
21,ACCCCCCG,0.204
22,CGGCCATA,0.376

row,Sequence,PBM E-score
1,ACACTTAA,-0.117
2,AAATCCGT,0.281
3,ACGGTACC,0.283
4,AGGCTATA,0.0655
5,GCCCGACC,0.306
6,TAGTAGGA,-0.0819
7,CAAAGTAG,-0.164
8,AGTCGGGC,0.312
9,CGGGTGTA,0.37
10,CCCGCCCA,0.258
11,TGTGCTAA,0.0576
12,CGGACCTA,0.466
13,CACACTAG,-0.189
14,AGCCATAC,-0.269
15,GACCCCGC,0.391
16,GGGGGTGA,-0.123
17,CGGCGTCA,0.384
18,ACCGGACA,0.321
19,CACCGAAC,0.366
20,ACGTCGGC,0.27
21,GACCGCGC,0.246
22,CCCGGGTC,0.352

row,Sequence,PBM E-score
1,CGAGGTGC,-0.146
2,CCCCGTGA,0.146
3,ATAATACC,0.368
4,GGCCCGAA,0.149
5,ACCCCCGA,0.371
6,CCCGACAC,0.34
7,CACTTGCG,-0.0879
8,AAAGTCCA,-0.136
9,GGGCGGAC,0.408
10,CGGCTATA,0.367
11,ACCCTCCG,0.134
12,CAACCCCC,0.14
13,ACCCGCTA,0.0951
14,CACCGTCG,0.373
15,CAGGCCGG,0.11
16,CGCGGAGA,0.287
17,CACGCCGC,0.293
18,AACTCTAG,-0.33
19,ATTTGCAC,-0.273
20,ATACTCCA,-0.199
21,AACTCCGG,0.436
